Most compounds without a hit are left out; they make up all but 0.5% or so of the library.
phage Ecoli inh = E. coli growth loss with phage present. growth absorbance. inhibition, % at 11.9 µM. 360,000 compounds, 0.26% hits. AID 651602; in the data active = inhibition above about 11%
AddAB inh = less growth of phage-infected E. coli with AddAB | E. coli expressing H. pylori AddAB, absorbance growth | inhibition, % at 11.9 µM | 330,000 compounds, 0.29% hits; in the data active = inhibition above about 12%
E coli growth-1 = counter-screen for AddAB inhibitors: E. coli growth inhibition; AID 449728; E. coli V3065 growth, OD600 absorbance, 18 h; 330,000 compounds, 0.27% hits; inhibition, % at 11.9 µM;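 active = inhibition above the campaign's mean inhibition across all tested compounds plus 3 SD, cut at about 9.9% in these data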;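 also: uninfected addAB+ strain grown without phage in ampicillin broth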
Tat transport = blocks Tat-dependent protein export in E. coli; E. coli MC4100 TorA-mCherry Tat export, fluorescence; inhibition, % at 10 µM; 340,000 compounds, 0.036% hits; AID 488895;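 active = mean replicate inhibition at least 50% and at least half of replicates individually reaching 50%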;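 also: exported cargo escapes ClpAP degradation while cytoplasmic cargo is degraded and loses fluorescence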
E coli growth-2 = E. coli growth inhibition; 330,000 compounds, 0.21% hits; Escherichia coli growth, OD600, 23 h; hits give low values; OD600 absorbance (concentration not given with the values);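 active = OD600 absorbance below the run mean of sample wells minus 3.6 SD, in any replicate, cut at about 0.56 in these data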
AddAB conf = growth loss of T4-infected E. coli expressing H. pylori AddAB, confirmed | inhibition, % at 11.9 µM | 880 compounds, 64% hits | shares compounds with AddAB inh | E. coli V3065 expressing H. pylori AddAB, T4 phage, OD; T4 phage with gene 2 nonsense mutations | AID 488942;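 active = mean inhibition above a set limit taken from the earlier primary screen, cut at about 13% in these data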;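 also: higher means less bacterial growth since AddAB block lets phage replicate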
RecBCD counter = reduces growth of phage-infected RecBCD+ E. coli, AddAB inhibitor counter-screen | shares compounds with AddAB inh | E. coli V66 + mutant T4 phage, OD growth | inhibition, % at 11.9 µM | 880 compounds, 73% hits;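 active = mean inhibition above the mean of solvent-only control wells plus 3 SD, cut at about 4% in these data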;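 also: optical density read after an 18 h incubation at 37 °C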
bact viab count = counter-screen: bacterial growth inhibition; shares compounds with AddAB inh; bacterial viability, absorbance (AddAB counterscreen); inhibition, % at 11.9 µM; 880 compounds, 35% hits; in the data active = inhibition above about 25%
A number is an active result.

Screening CC1=NN(C(N)=S)C(=O)C1N=Nc1c(Br)cc(Br)cc1Br (configuration not stated) returned phage Ecoli inh inactive, AddAB inh 14, E coli growth-1 14, Tat transport inactive, AddAB conf 26, RecBCD counter 13 and bact viab count 26.
Cc1ccc2nc(-c3ccc(O)cc3)c(Nc3ccc4c(c3)OCCO4)n2c1 was read as phage Ecoli inh inactive, AddAB inh 16.6, E coli growth-1 14.1, Tat transport inactive, E coli growth-2 inactive, AddAB conf inactive, RecBCD counter inactive and bact viab count inactive.
For CCCCN1CC(=O)N2C3c4ccc(OC)cc4OCC3C(C(=O)OCC)[C@]2(C)C1=O (some centres not stated) the results were E coli growth-2 inactive.
For CC1CN(C(C)CO)C(=O)c2cc(NC(=O)C3CCCCC3)ccc2OC1CN(C)S(C)(=O)=O (configuration not stated) the results were E coli growth-2 inactive.
CC(NC(=O)c1nc[nH]c1C(=O)NCC(=O)OCc1ccccc1)C(=O)OC(C)(C)C (configuration not stated) was read as E coli growth-2 inactive.
`COc1ccc2c(c1)C(=O)N1C3c4cc(Br)ccc4OCC3C(c3ccccc3)[C@]1(C)C(=O)N2` (some centres not stated) gave E coli growth-2 inactive.
For CCN1C(=O)C2C(c3ccc(OC)cc3)N3C(=O)CN(CC4CC4)C(=O)[C@@]3(C)C2C1=O (some centres not stated) the results were E coli growth-2 inactive.
Screening CCn1cc(C(=O)O)c(=O)c2cnc(N3CCN(C(=S)Nc4ccc(F)cc4)CC3)nc21 returned phage Ecoli inh inactive, AddAB inh 18, E coli growth-1 25, E coli growth-2 inactive, AddAB conf 25, RecBCD counter inactive and bact viab count inactive.
`Cc1cccc2cc(C#N)c(N3CCOCC3)nc12` gave phage Ecoli inh inactive, AddAB inh inactive, E coli growth-1 inactive, Tat transport inactive and E coli growth-2 inactive.
Screening CSc1nnc2n(-c3ccc(C)cc3)c(=O)c3c4c(sc3n12)COC(C(C)C)C4 (configuration not stated) returned phage Ecoli inh inactive, AddAB inh 15, E coli growth-1 inactive, Tat transport inactive, E coli growth-2 inactive, AddAB conf inactive, RecBCD counter inactive and bact viab count inactive.
`CC(C)N1C(=O)C2C(c3ccccc3O)NC(C)(C(=O)O)C2C1=O` (configuration not stated) gave phage Ecoli inh inactive, AddAB inh 15, E coli growth-1 inactive, Tat transport inactive, E coli growth-2 inactive, AddAB conf inactive, RecBCD counter inactive and bact viab count inactive.
For CC1ON(C2CCCCC2)C2c3nc4ccccc4n3CC12 (configuration not stated) the results were E coli growth-2 inactive.
Screening CCn1cc(C(=O)NCc2ccccn2)c(=O)c2cc(F)c(N3CCN(C)CC3)cc21 returned phage Ecoli inh inactive, AddAB inh 98.3, E coli growth-1 93.4, Tat transport inactive, AddAB conf 99.4, RecBCD counter 15.9 and bact viab count 98.2.
`O=C(NC(CO)Cc1ccc([N+](=O)[O-])cc1)C(Cl)Cl` (configuration not stated) gave AddAB inh 81.3, E coli growth-1 82.9, Tat transport inactive, E coli growth-2 0.0615, AddAB conf 87.8, RecBCD counter 87.7 and bact viab count 88.0.
Screening COc1ccccc1CNC(=O)c1cc(S(=O)(=O)N2CCCC2)cn1C returned phage Ecoli inh inactive, AddAB inh 100.2, E coli growth-1 99.2, Tat transport inactive, E coli growth-2 inactive, AddAB conf inactive, RecBCD counter inactive and bact viab count inactive.
Cc1cc(Cl)ccc1NC(=S)NCc1ccccc1Cl was read as phage Ecoli inh inactive, AddAB inh 16, E coli growth-1 inactive, Tat transport inactive, E coli growth-2 inactive, AddAB conf 15, RecBCD counter 15 and bact viab count inactive.
Screening Cc1cc(O)c(Sc2ncn[nH]2)cc1NS(=O)(=O)c1ccc(Cl)cc1 returned phage Ecoli inh inactive, AddAB inh inactive, E coli growth-1 inactive, Tat transport inactive and E coli growth-2 inactive.
`Nc1ccc2c(c1)N1CCN=C1S2` gave phage Ecoli inh inactive, AddAB inh inactive, E coli growth-1 inactive, Tat transport inactive and E coli growth-2 inactive.
C=CCn1c(=O)c(C(=O)NCc2ccccc2)c(O)c2ccccc21 was read as phage Ecoli inh inactive, AddAB inh inactive, E coli growth-1 11, Tat transport inactive and E coli growth-2 inactive.
`Cc1cc([N+](=O)[O-])ccc1NC(=O)Nc1ccc(F)cc1F` gave phage Ecoli inh inactive, AddAB inh inactive, E coli growth-1 inactive, Tat transport inactive and E coli growth-2 0.51.
`O=C1C2C(C3CC3)N3C(=O)CN(Cc4ccccn4)C(=O)[C@@]3(Cc3ccccc3)C2C(=O)N1c1ccccc1` (some centres not stated) gave E coli growth-2 inactive.
Screening COC(=O)C1=C(C(=O)OC)C2N(C)c3ccc(OC)cc3[C@@]23CC(C(=O)OC)N(C(=O)NCCBr)C3=N1 (some centres not stated) returned E coli growth-2 inactive.
For CC(C)(C)OC(=O)N1CCCC1CO (configuration not stated) the results were E coli growth-2 inactive.
Screening COC(=O)c1ccccc1N1C(=O)C2C3C=CC(C3)C2C1=O (configuration not stated) returned E coli growth-2 inactive.
`CCOC(=O)c1c(-c2ccccc2)csc1NC(=O)CCN1C(=O)c2ccccc2C1=O` gave phage Ecoli inh inactive, AddAB inh inactive, E coli growth-1 inactive, Tat transport inactive and E coli growth-2 inactive.
For Oc1cc(-c2ccc(N3CCCCC3)nc2)cc2cccnc12 the results were AddAB inh 16, E coli growth-1 15, Tat transport inactive, AddAB conf inactive, RecBCD counter 15 and bact viab count inactive.
Screening O=C(Cn1c(=O)oc2cc(S(=O)(=O)N3CCCCCC3)ccc21)NC1CCCCCCC1 returned phage Ecoli inh inactive, AddAB inh inactive, E coli growth-1 inactive, Tat transport inactive and E coli growth-2 inactive.
For CCCCC=CC(NC(=O)c1ccc(-c2ccccc2)cc1)c1ccccc1 (configuration not stated) the results were E coli growth-2 inactive.
O=C(N/N=C/c1c(O)ccc2ccccc12)c1ccc(Br)o1 was read as phage Ecoli inh 16, AddAB inh 21, E coli growth-1 23, Tat transport inactive, AddAB conf 15, RecBCD counter 17 and bact viab count inactive.
